Structures are written as SMILES. About 83,000 compounds went through this panel and 20% of them were active in at least one assay; those are over-represented in the sample as a whole.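 Step 1: grow cells in 96-well plates. Step 2: add test compound at a single concentration. Step 3: incubate 48 h. Step 4: record percent growth.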 Values without a mark were called inactive. Active and inactive are the calls of the source. The calls were made as follows: active = growth percent below 10; inactive = the rest.

Holding throughout (assay): NCI-60 one-dose screen, 48 h (100 = growth as untreated, 0 = no growth, -100 = all killed)
Conditions in all cases: 10 µM unless noted

For experiment [1], the system named is DU-145 prostate.
The test system of experiment [2] is K-562 leukemia.
Experiment [3] concerns MALME-3M melanoma.
The subject of experiment [4] is MDA-MB-231 breast.
Experiment [5] has as its system RXF 393 renal.
Experiment [6] has as its system SF-268 CNS.
In experiment [7] the test system is SF-295 CNS.
The test system of experiment [8] is SF-539 CNS.
Experiment [9] concerns UACC-257 melanoma.
For experiment [10], the system named is M14 melanoma.
Experiment [11] deals with HCT-15 colon.
Experiment [12] concerns HT29 colon.
Experiment [13] concerns SNB-19 CNS.
Experiment [14] relates to U251 CNS.
Experiment [15] has as its system PC-3 prostate.
For experiment [16], the system named is SK-MEL-5 melanoma.
Experiment [17] relates to UACC-62 melanoma.
Experiment [18] has as its system LOX IMVI melanoma.
Experiment [19] relates to SK-MEL-28 melanoma.
In experiment [20] the test system is SNB-75 CNS.

Consider `O=C(O)c1cn(C2CC2)c2cc(N3CCN(C(=O)Nc4nc(-c5ccc(Br)cc5)cs4)CC3)c(F)cc2c1=O`, for which the growth in experiment [1] is 17%; in experiment [2], 18%; in [3] it was 29.3%; in experiment [4], 28.9%; in experiment [5], 25.2%; in [6] it was 24.2%. Moreover, the growth was 19.5% in experiment [7]; 23.6% in [8]; 3.57% (active) in experiment [9]; 23.7% in experiment [10]; 14.3% in experiment [11]; 9.27% (active) in [12]. In addition, the growth in experiment [13] is 19.7%; in experiment [14], 12.7%; in [15], 19.2%; in [16], -41% (active); in [17], -1.55% (active); in [18], -9.03% (active). Also, in experiment [19], the growth was 42.2%.

For `Cc1ncc(C(=O)Nc2ccc(CN3CCN(C)CC3)c(C(F)(F)F)c2)cc1C#Cc1cnc(N)c2ncccc12`, the growth in [1] was 34%; in [2] it was -59.5% (active); in experiment [3], -79% (active); in [4] it was -78.9% (active); in experiment [5], -18.9% (active); in experiment [6], 29.8%. In addition, the growth in experiment [7] was 48.8%; in [8], 29.8%; in [9] it was 30.6%; in [10], -79.9% (active); in experiment [11], 20%; in experiment [12], -13.8% (active). For the same compound, the growth was 81% in experiment [13]; 45.7% in experiment [14]; 5.19% (active) in [15]; -59.3% (active) in experiment [16]; 7.13% (active) in experiment [17]; -3.58% (active) in experiment [18]. Moreover, the growth in experiment [19] was -77.4% (active).

Take `CC1=C(CCC(C)NCc2ccc(OCCCN3CCCCC3)cc2)C(C)(C)CCC1` (centres undefined): the growth was -49.1% (active) in experiment [1]; -46.6% (active) in experiment [2]; -80.5% (active) in experiment [3]; -73.4% (active) in experiment [4]; -89.1% (active) in experiment [5]; -76.8% (active) in [6]. For the same compound, the growth in experiment [7] was -70% (active); in experiment [8], -85.3% (active); in experiment [9], -76.1% (active); in experiment [10], -81% (active); in experiment [11] it was -67.2% (active); in [12], -81.9% (active). The growth was -45.7% (active) in [13]; -85.6% (active) in [14]; -56.1% (active) in [15]; -94.6% (active) in experiment [16]; -77% (active) in experiment [17]; -83.4% (active) in [19].

For `CCN(CC)Cc1cc(Nc2ccnc3cc(Cl)ccc23)ccc1O`, the growth in [1] is 97.4%; in experiment [2] it was 87.1%; in experiment [3], 104%; in experiment [4], 72.3%; in [5], 97.4%; in experiment [6], 77.8%. Also, the growth was 93.4% in [7]; 85.6% in experiment [8]; 112% in experiment [9]; 91.2% in experiment [10]; 68% in experiment [11]; 81.2% in experiment [12]. Further, the growth in experiment [13] was 88.7%; in experiment [14], 89.4%; in experiment [15] it was 93.2%; in experiment [16] it was 96.7%; in experiment [17], 92.7%; in experiment [18], 85.8%. In [19], the growth is 94.9%.

On to `CC(C)(C)c1cc(Cl)c(O)c(CNCCO)c1`, for which the growth is 113% in experiment [1]; 102% in [2]; 112% in experiment [3]; 115% in [4]; 98.1% in experiment [5]; 106% in experiment [6]. Besides, the growth in experiment [7] is 97%; in [8], 107%; in experiment [9], 110%; in experiment [10], 104%; in [11], 99.7%; in [12] it was 107%. In addition, the growth in experiment [20] is 90.1%; in experiment [15] it was 112%; in experiment [16], 100%; in [17], 107%; in experiment [19], 103%.

Regarding `CCCn1nc(C(=O)N(C)Cc2ccccc2)c2c1CCC(N1CCc3ccccc31)C2` (centres undefined), the growth in [1] was 109%; in [2], 86.7%; in experiment [3], 112%; in [4] it was 108%; in [5], 90.3%; in experiment [6] it was 96.4%. Moreover, the growth is 92.1% in [7]; 104% in experiment [8]; 109% in [9]; 99% in experiment [10]; 96.3% in experiment [11]; 102% in experiment [12]. For the same compound, the growth in experiment [13] is 90.2%; in [14], 96.9%; in experiment [15] it was 77.2%; in experiment [16] it was 99.7%; in experiment [17], 85.2%; in experiment [18] it was 100%. In addition, the growth in experiment [19] was 106%.

As to `Clc1ccccc1-c1cnn2cc(-c3ccccc3)cnc12`, the growth was 87.6% in experiment [1]; 67.3% in experiment [2]; 89.9% in experiment [3]; 72.4% in [4]; 87.6% in experiment [5]; 85.6% in experiment [6]. For the same compound, the growth was 82.9% in experiment [7]; 81.3% in experiment [8]; 86.3% in experiment [9]; 91.5% in [10]; 70.1% in experiment [11]; 73.4% in [12]. Moreover, the growth in experiment [13] was 71%; in experiment [14], 82.9%; in [15], 86.4%; in experiment [16] it was 93.2%; in experiment [17], 65.9%; in experiment [18] it was 94.6%. In addition, the growth in [19] was 88.3%.

`CN(Cc1ccccc1)c1nc(Cl)c(C2CC(c3ccccc3)=NN2c2ccccc2)s1` (centres undefined): the growth was 102% in experiment [1]; 79.9% in experiment [2]; 90.3% in experiment [3]; 101% in experiment [4]; 101% in [5]; 86.6% in [6]. The growth in [7] was 101%; in experiment [8], 98.9%; in experiment [9], 93%; in experiment [10], 96.6%; in [11], 94.2%; in experiment [12], 80.8%. In addition, the growth was 100% in experiment [13]; 90.2% in experiment [14]; 83.2% in [15]; 98.8% in experiment [16]; 88.8% in experiment [17]; 88.4% in experiment [18]. Further, the growth in experiment [19] is 98.2%.
